In the library only some 2.3% were active in any assay of this set; here they are far more common.
IDH1 R132H inh: inhibitors of human mutant IDH1 R132H | IDH1-R132H enzyme, NADPH consumption, diaphorase/resazurin fluorescence | Potency, µM (highest dose often 76.6 µM), for the others: top-dose activity change, negative = inhibition, hits mostly inhibitors | AID 602179 | O75874 | 390,000 tested, 0.093% active; further: potency means the concentration at half of the fitted maximal effect; on the % scale 0 is the no-effect control and ±100 the full control effect; nearly all actives have a fitted effect of over 65% in size
Target sequence (O75874 whole entry R132H, stated change not applied): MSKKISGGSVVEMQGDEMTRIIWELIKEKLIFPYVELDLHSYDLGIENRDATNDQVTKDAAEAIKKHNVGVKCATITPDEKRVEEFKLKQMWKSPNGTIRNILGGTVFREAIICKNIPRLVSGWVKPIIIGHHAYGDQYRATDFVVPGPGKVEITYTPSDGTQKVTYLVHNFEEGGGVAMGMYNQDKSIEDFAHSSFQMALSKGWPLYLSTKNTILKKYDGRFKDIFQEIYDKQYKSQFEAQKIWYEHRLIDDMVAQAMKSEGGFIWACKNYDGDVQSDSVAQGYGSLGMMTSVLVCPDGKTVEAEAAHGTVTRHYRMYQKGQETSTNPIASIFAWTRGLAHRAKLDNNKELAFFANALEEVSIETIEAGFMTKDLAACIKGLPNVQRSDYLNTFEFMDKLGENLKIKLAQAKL
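IDH1-R132H (0.5 ug/mL) preincubated 30 min with compound, then NADPH (0.016 mM) and alpha-KG (2 mM) added; 80 min at RT, pH 7.5. Remaining NADPH coupled via diaphorase/resazurin to fluorescence (540/590 nm); concentration-response curves normalized to no-enzyme control.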
Apoferritin bind: binds horse apoferritin like a general anesthetic. apoferritin/1-aminoanthracene competitive binding, fluorescence. Potency, µM (titrated, usually from 77.5 µM), inactives show at the highest dose activity change, negative = displacement, most hits filed as inhibitors. 350,000 tested, 0.074% active; further: potency means the concentration at half of the fitted maximal effect; on the % scale 0 is the no-effect control and ±100 the full control effect; nearly all actives have a fitted effect of over 20% in size
Target sequence (P02791 2-175 limits assumed): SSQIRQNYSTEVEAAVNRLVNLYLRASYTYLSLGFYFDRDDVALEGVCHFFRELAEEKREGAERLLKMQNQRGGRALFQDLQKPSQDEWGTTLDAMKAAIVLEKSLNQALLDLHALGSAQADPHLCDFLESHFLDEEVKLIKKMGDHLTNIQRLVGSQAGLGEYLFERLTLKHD
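In PBS, apoferritin at 10 uM is loaded with 1-AMA from a 50% saturated solution. After 10 min of compound exposure at ambient temperature, reduced 535 nm fluorescence indicates probe displacement.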
Giardia kill: Giardia lamblia killing; Giardia lamblia trophozoite viability; 340,000 tested, 0.15% active; AID 540267; activity change, % at 7.66 µM, hits read low; in the data active means activity change below about -80%; inconclusive means between about -30% and that limit;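 further: parasites exposed to compound for two days anaerobically before the ATP read; on the % scale 0 is the no-effect control and ±100 the full control effect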
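Luminescence from cellular ATP indicates surviving trophozoites (100 cells/well) following 48 hrs anaerobic compound treatment at 37 deg C; signal develops 15-30 min at room temperature.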
Nrf2 activator: activates Nrf2 signaling. AREc32 ARE-luciferase reporter (MCF7-derived line), luminescence, 24 h. Potency, µM (titrated, usually from 46.1 µM), without a hit: at the highest dose activation, actives largely listed as activators. 410,000 tested, 0.31% active. AID 624171; further: potency means the concentration at half of the fitted maximal effect; % of control where 0% means no effect; nearly all actives have a fitted effect of over 65% in size
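ARE activation measured as luciferase luminescence (Steady-Glo, 30 min RT) in AREc32_Fluc cells after 24 hr compound exposure at 37 deg C, 5% CO2; cells seeded overnight at 1000/well in OPTI-MEM, 5% FBS.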
A549 tox: A549 cytotoxicity, counter-screen for Nrf2 inhibitors; Potency, µM (series often up to 46 µM), for inactives: at the top dose activity change, negative = cytotoxicity, hits mostly inhibitors; A549 ARE-Fluc cells, CellTiter-Fluor viability, 18-24 h; 390,000 tested, 0.16% active; further: potency means the concentration at half of the fitted maximal effect; on the % scale 0 is the no-effect control and ±100 the full control effect
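Cytotoxicity counterscreen: CellTiter-Fluor fluorescence was measured in A549 ARE_Fluc cells after 18-24 h of compound exposure in a concentration series. The subsequent BugLite luminescent read reports ARE-luciferase activity.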
Nrf2 block: blocks Nrf2 signaling. A549 ARE-Fluc reporter, luciferase luminescence, 18-24 h. Potency, µM (highest dose often 46 µM), for the others: top-dose activity change, negative = inhibition, most hits filed as inhibitors. 360,000 tested, 2.1% active. AID 504444; further: potency means the concentration at half of the fitted maximal effect; on the % scale 0 is the no-effect control and ±100 the full control effect; nearly all actives have a fitted effect of over 60% in size
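In this cell-based qHTS, ARE-driven firefly luciferase in A549 cells reports Nrf2 activity; the luminescent signal after BugLite lysis is the measured value, with a prior CellTiter-Fluor read for cell health.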
Numbers without * were called inactive; u = inconclusive; x = no result shown; [ ] = dose if it differs, or a comment. Unless noted, the call rests on the fitted dose curve; in most records, active means well fitted curve in the direction sought with a large enough effect; inconclusive means small, poorly fitted or top-dose-only effect, or another doubt; inactive means no such curve, though single readings can be large; an effect the other way counts as inactive or inconclusive.

SMILES	IDH1 R132H inh	Apoferritin bind	Giardia kill	Nrf2 activator	A549 tox	Nrf2 block
O=C(Nc1cccc(Cl)c1Cl)C1CC(=O)N(c2ccc(Br)cc2)C1 (stereo unspecified)	0%	-1%	-17	-1%	-12%[1.84 µM]	7.3µM*
Cc1ccc(/C=C2\SC(=S)N(CCC(=O)NCCCN3CCOCC3)C2=O)cc1	-8%	-11%	17	u	15µM*	u
CCOC(=O)c1c(C)[nH]c(C)c1C(=O)CSc1nc2ccccc2c(=O)n1-c1ccccc1C	1%	-17%	25	6%	u	u
O=C(CN1C(=O)COc2ccccc21)N1CCCc2ccccc21	3%	-11%	1	0%	u	23µM*
COc1ccc(-c2c([C@H]3[C@H]4C=CC[C@@H](C)[C@@H]4C(=O)N3Cc3ccccc3)ccc3ccccc23)cc1OC	-5%	-5%	55	7%	u	18µM*
CC1=C(C#N)C(c2cccnc2)C2=C(N1)c1ccccc1C2=O (stereo unspecified)	6%	-8%	-13	-1%	0%	7%
CC1=CC(C)(C)N2C(=O)C3(NCCc4c3[nH]c3ccccc43)c3cc(C)cc1c32 (stereo unspecified)	3%	-15%	5	3%	12µM*	u
COc1ccc([N+](=O)[O-])cc1NC(=S)NC(NC(=O)C(c1ccccc1)c1ccccc1)C(Cl)(Cl)Cl (stereo unspecified)	7%	-22%	-21	0%	u	15µM*
Cc1ccccc1-c1nc(C(=O)NCC2CCCO2)cc2c1[nH]c1ccccc12 (stereo unspecified)	-5%	36%	14	3%	-10%	23µM*
O=C(CN1C(=O)COc2ccccc21)N1CCCC1	-10%	2%	3	0%	0%	11%
O=S(=O)(c1ccc(Br)cc1)N1CCN(c2nc(-c3cccs3)nc3ccccc23)CC1	x	x	-13	x	0%	-2%
Cc1cc(C)n(-c2ccc(C(=O)Nc3cc(S(=O)(=O)N(C)C)ccc3Cl)cc2)n1	4%	-3%	6	-1%	1%	18µM*
Cc1cc(F)ccc1S(=O)(=O)Nc1ccccc1C(=O)Nc1ccccc1N1CCOCC1	-7%	-16%	-11	0%	-2%	21µM*
O=C(c1ccc2c(c1)N(Cc1ccc(F)cc1)C(=O)c1ccccc1S2(=O)=O)N1CCCCCC1	5%	-8%	x	0%	-24%	-26%
C=CCNC(=S)N/N=C/c1ccc(C)cc1C	2%	-4%	17	14%	-3%	18µM*
CCN1C(=O)/C(=C\c2ccco2)C(C(=O)OC)=C1C	6%	-18%	-1	10µM*	-5%	-12%
O=C(CCl)Nc1cccc(S(=O)(=O)NC2=NCCCCC2)c1	-10%	x	-18	u	-1%	21µM*
O=C1CC(c2ccccc2)CC(O)=C1C=Nc1ccccc1 (stereo unspecified)	3%	-20%	21	5%	-3%	-25%
CCCNC(=O)c1ccc(-n2c(-c3ccccc3)cc3c2CCC(C)C3)cc1 (stereo unspecified)	6%	5%	x	11µM*	-15%	u
Cn1ncc2c(O/N=C(\N)c3ccc(C(F)(F)F)cc3)ncnc21	-6%	2%	16	-4%	u	18µM*
COc1ccccc1C1CC(c2cccs2)=Nc2ccccc2S1 (stereo unspecified)	12%	-8%	-24	18µM*	0%	16%
CSCC[C@H](NC(=O)CN)C(=O)N[C@@H](CC(=O)O)C(=O)N[C@@H](CO)C(=O)N[C@@H](CC(C)C)C(=O)N[C@@H](C)C(=O)N[C@@H](Cc1ccccc1)C(=O)N[C@@H](CO)C(=O)NCC(=O)NCC(=O)N[C@@H](CC(C)C)C(N)=O	x	-8%	x	x	x	x
CCC1=Nc2cc(C(=O)N3CCC(C)CC3)ccc2Sc2ccc(C)cc21	11%	u	x	4%	u	18µM*
Nc1nc(N)c2nc(-c3ccccc3)c(N)nc2n1	18%	371%	14	4%	u	-2%
Cc1nn(Cc2ccc(C(=O)NC(C)(C)C)o2)c(C)c1Br	2%	-17%	5	1%	-16%	18µM*
SMILES	IDH1 R132H inh	Apoferritin bind	Giardia kill	Nrf2 activator	A549 tox	Nrf2 block
COc1cccc(OCc2cc(C(=O)N3CCC(c4ccncc4)CC3)no2)c1	20%	-12%	-11	3%	-17%	5.2µM*
COc1ccc(/C=N/NC(=O)c2ccco2)cc1Cn1nc(C)cc1C	0%	-18%	3	11%	1%	-6%
COC(=O)c1ccc(N2CCC(c3cc(-c4ccc(OC)cc4)n[nH]3)CC2)c([N+](=O)[O-])c1	-1%	-22%	-11	0%	-30%	u
Cc1sc2ncnc(N3CCC(C(=O)N(C)CC(=O)Nc4ccccc4Cl)CC3)c2c1C	1%	-7%	13	-2%	u	23µM*
O=S1(=O)c2cccc3cccc(c23)N1Cc1nnc(-c2ccccc2Br)o1	2%	0%	-2	4%	-22%	21µM*
COc1ccc(/C=C2/SC(c3ccc(C)cc3)=NC2=O)cc1OC	9%	-23%	11	15%	-1%	u
COc1ccc(-n2cc(C(=O)Nc3cc(F)ccc3F)c3ccccc3c2=O)cc1	-15%	-17%	x	2%	-3%	16%
COC(=O)[C@H]1C[C@@H]2CC[C@@H](O)C[C@@H]2N1Cc1c(F)cccc1Cl	x	-8%	x	x	x	x
Cc1ccc(-n2c(-c3ccccc3)nsc2=NC#N)cc1	x	x	-6	x	9%	6%
COc1ccccc1NC(=O)C1=C(C)N(c2ccccc2)C(=S)NC1c1cccc(C(F)(F)F)c1 (stereo unspecified)	10%	u	-16	0%	-7%	15µM*
COc1cccc(/C=C(\C#N)c2nc3ccccc3c(=O)[nH]2)c1OC	1%	-4%	x	0%	9%	-15%
O=C(NCc1ccccc1)C1(C(F)(F)F)C/C(=C\Cc2ccccc2)CCCO1 (stereo unspecified)	x	-10%	13	x	-1%	6%
COc1ccc(-c2c(C3C4C=CCC(C)C4C(=O)N3Cc3ccccc3)ccc3ccccc23)cc1 (stereo unspecified)	x	58%	-10	x	-6%	21µM*
Cc1ccc[n+](CC(=O)c2ccccc2)c1	x	6%	x	x	x	x
O=C(Nc1ccccc1O)c1cccc(NC(=O)c2ccco2)c1	7%	-4%	15	7.9µM*	0%	9%
C=Cc1ccc(CSc2nnc(C)n3c2cc2occc23)cc1	13%	-12%	x	6%	12%	18µM*
O=C(O)CCC(=O)N1CCc2cc(S(=O)(=O)NCc3ccc(F)cc3)ccc21	19%	2%	x	0%	6%	19%
CCN(CCCNC(=O)c1cc2cc3cc(OC)ccc3nc2s1)c1cccc(C)c1	-3%	-22%	x	1%	-13%	26µM*
CC1(C)OC(=O)C2(Cc3c(F)cccc3N3CCCC32)C(=O)O1 (stereo unspecified)	x	x	20	x	-1%	0%
COc1ccc(CN(C)CC(=O)Nc2cc3oc4ccccc4c3cc2OC)c(OC)c1	4%	60%	-16	3%	-1%	2%

Screens from PubChem BioAssay.
